Bioassay records: PubChem BioAssay, University of Kansas High Throughput Screening Laboratory
Hits are enriched below; roughly 3.5% of the tested compounds scored in any of these assays.
Pf apPOL inh: Pf-apPOL inhibitors, biochemical, fluorescence | Recombinant Pf-apPOL, molecular beacon fluorescence, 1.5 h | inhibition, % at 10 µM | hit rate 0.25% among 210,000
mHTT CaM bind: mutant huntingtin-calmodulin interaction inhibitors – biochemical, AlphaScreen, primary screen; AlphaScreen His-mHTT/GST-CaM binding, luminescence; inhibition, % at 15 µM; hit rate 3.6% among 190,000; AID 1671202, 2021;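 further: 0% = both proteins with DMSO and 100% = one protein alone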
The depositor's hits bear a star; i = inactive; x = no result given. No stated cut-off is given here; in the data, active means inhibition above about 50%; inactive means the rest.

SMILES | Pf apPOL inh | mHTT CaM bind
O=C(Nc1cc(F)cc(F)c1)c1ccc(N2CCN(c3ccccn3)CC2)c([N+](=O)[O-])c1 | -4 | 41
CCNc1cc(N2CCC(CCC(=O)N(C)C)CC2)ncn1 | -6 | 3
COc1cc(C=NS(=O)(=O)c2cccs2)cc(Br)c1O | 2 | -3
CCOc1cccc(C(Nc2cccc(C)n2)c2ccc3ccc(C)nc3c2O)c1 (stereo not drawn) | -58 | 70*
Cc1noc(-c2cccn2Cc2ccccc2Cl)n1 | 0 | -33
Cc1ccc(Oc2nccnc2N2CCCC(C(=O)Nc3ccc(F)cc3)C2)cc1 (stereo not drawn) | -5 | -2
Fc1ccc(-c2csc(Nc3ccc(Cl)cc3)n2)cc1 | -1 | 97*
COc1cc2c(cc1OC)C(C)N(c1ccc(N3C(=O)CC(C)C3=O)cc1[N+](=O)[O-])CC2 (stereo not drawn) | -15 | 60*
COc1ccccc1NC(=O)C1CC(=O)OC12CCOC(C)(C)C2 (stereo not drawn) | -6 | 4
O=C(C1CCN(c2nc3ccc(-c4cncnc4)nc3s2)CC1)N1CCCCC1 | 0 | 4
CC(C)CC1C(=O)N(Cc2cn(Cc3ccco3)nn2)CCS(=O)(=O)N1Cc1ccc(-c2ccc(Cl)cc2)cc1 (stereo not drawn) | -9 | 40
CN(CC(=O)N1N=C(c2cccs2)CC1c1ccccc1Cl)C(=O)C1CCC1 (stereo not drawn) | 3 | 26
O=C(NCCOc1ccc(-c2ccccn2)nn1)c1ccco1 | -9 | 100*
O=C(NCc1ccc(F)cc1)N1CC2CCCN2c2ccccc21 (stereo not drawn) | -4 | 77*
Cc1cccc2c1[nH]c1nc(NN)nnc12 | -1 | 66*
COc1ccc(N/C(C)=C/C(=O)c2ccc(OC)cc2)cc1 | 30 | 1
COc1cc(C=C2SC(=S)N(c3ccc(O)cc3)C2=O)cc(OC)c1OC | -3 | 20
COc1ccc(C2C(C#N)=C(N)SC3C(=O)N(c4ccc(C)cc4)C(=O)C32)cc1 (stereo not drawn) | 0 | 19
CC(=O)c1cccc(N2COc3ccc(Cl)cc3C2)c1 | -6 | 22
COc1ccc(NC(=O)c2nnc(N3CCCCC3)c3ccccc23)cc1 | -4 | 19
O=C(/C=C/c1ccc2c(c1)OCO2)Nc1c2c(nn1-c1ccc(Cl)cc1)CSC2 | -6 | 25
COc1ccc(NCc2ccc(C)s2)cc1OC | 6 | 71*
CC(C)COc1ccc(/C=C2/NC(=O)N(Cc3ccc(F)cc3)C2=O)cc1 | -11 | 0
O=CNC1CCCc2c1[nH]c1ccc(Cl)cc21 (stereo not drawn) | 2 | 5
Cc1nc(NC(=O)c2ccccc2)sc1CN1CCOCC1 | -4 | -4
SMILES | Pf apPOL inh | mHTT CaM bind
CCOc1ccc(-c2nnc(Nc3ccc(OC)c(C(=O)NC)c3)c3ccccc23)cc1 | 8 | 69*
O=C(Cc1nc(-c2cccnc2)n[nH]1)Nc1ccc(F)cc1 | -1 | -3
COc1ccc(CCNc2ncnc3sc(C)c(C)c23)cc1OC | 12 | 7
O=C1NC2(CCN(Cc3ccncc3)CC2)Nc2ccccc21 | -4 | -2
O=C(c1ccccc1F)N1CCC(n2nc(-c3ccsc3)ccc2=O)CC1 | 6 | 86*
COc1ccccc1CC(=O)N1CCN(C2=CC3=NCC(C)N3C=N2)CC1 (stereo not drawn) | -4 | 15
CN(C)c1ccc(C(CNC(=O)C(=O)NCC2CCCO2)N2CCc3ccccc32)cc1 (stereo not drawn) | 0 | 65*
COc1cccc(CNS(=O)(=O)c2ccc3[nH]c4c(c3c2)CCCCC4)c1 | -7 | 73*
Cc1cccc(C(=O)Nc2ccc([N+](=O)[O-])c(NC(=O)c3cccc(C)c3)c2)c1 | 80* | 2
COc1ccc(C)cc1NC(=O)N1CCC2(CC1)Nc1ccccc1-n1cccc12 | 2 | 36
COc1ccc(OC)c(Nc2nc(C)nc3c2CCC3)c1 | 0 | 8
C=CCNC(=O)C1CCN(c2nccc(C)n2)CC1 | -3 | -9
CNc1ncnc2c1C(c1cccc([N+](=O)[O-])c1)c1c(NC)ncnc1O2 | 75* | 13
CCc1ccc(S(=O)(=O)Nc2ccc(O)cc2)cc1 | -6 | 1
COc1ccc(-c2nn(-c3ccccc3)cc2C2SCC(=O)N2Cc2ccccc2)cc1 (stereo not drawn) | -5 | 87*
Cc1ccccc1NC(NC(=O)c1cccs1)C(=O)c1ccccc1 (stereo not drawn) | 2 | 21
COc1ccc(C2=N/C(=C\c3cccc([N+](=O)[O-])c3)C(=O)O2)cc1[N+](=O)[O-] | 4 | 0
CC(=O)N1N=C(c2c(-c3ccccc3)c3cc(Cl)ccc3[nH]c2=O)CC1c1ccccc1F (stereo not drawn) | -2 | 18
O=C(CN1CCOCC1)N1N=C(c2ccccc2Cl)CC1c1ccccc1Cl (stereo not drawn) | -3 | 100*
Fc1ccc(N2COc3ccc(Cl)cc3C2)cc1 | -5 | 50*
Cc1cc(C)c2ccc(C=O)nc2c1O | -11 | 69*
Cc1ccc(CSc2nc3[nH]ncc3c(=O)n2-c2cccc(Cl)c2)cc1 | -12 | 38
COc1ccc(C2/C=C\CC(OCc3ccccc3)CC(=O)N2Cc2cccc(F)c2)cc1 (stereo not drawn) | -7 | 100*
CC(NC(=O)c1cc2c(=O)n3ccccc3nc2n(Cc2ccco2)c1=N)c1ccccc1 (stereo not drawn) | -2 | 51*
O=C1N=C(N2CCOCC2)S/C1=C/C1=Cc2ccccc2OC1 | -5 | 52*
SMILES | Pf apPOL inh | mHTT CaM bind
COc1ccc2cccc(NC(=O)c3ccco3)c2n1 | -7 | 12
CSc1ccc(CNC(=O)C(C)C2CCN(S(=O)(=O)c3cccs3)CC2)cc1 (stereo not drawn) | 0 | 8
CCCN1C(=O)Cc2cc(C(=O)N3CCN(c4cccc(C)c4)CC3)ccc21 | -5 | 49
Cc1ccccc1C(=O)Nc1cccn2nc(C3CC3)nc12 | -24 | 17
Cc1ccc(CC(=O)N2CC3CN(S(=O)(=O)c4cccc(C)c4)CC(C2)O3)cc1 | -3 | -1
CCn1c(C2CCN(Cc3ccccn3)C2)nc2cccnc21 (stereo not drawn) | -44 | 100*
O=C(Nc1cc(F)cc(F)c1)O[C@H]1CCC12CCC(c1ccccc1)CC2 (stereo partly drawn) | -5 | -65
COc1cccc(-c2noc(C3CCCN3C(=O)Nc3cc(OC)ccc3OC)n2)c1 (stereo not drawn) | -2 | 36
CCCn1cc2c3c(cccc31)CN(C(=O)c1ccccc1)CC2 | -3 | 70*
Cc1ccc(C)c(N=C(NN)c2nc3ccccc3s2)c1 | 4 | 13
O=C(CSc1nn2c(SCC(=O)Nc3nccs3)nnc2s1)Nc1nccs1 | -3 | 3
Cc1ccc(Cl)c(OCC(O)Cn2c(C)nc3ccccc32)c1 (stereo not drawn) | -7 | 10
Cc1ccc(S(=O)(=O)N2C=Cc3ccccc3C2c2c[nH]c3ccccc23)c(C)c1 (stereo not drawn) | 12 | 55*
